In all, about 320,000 compounds went through this assay and about 2,100 (0.66%) were called active. Another 53% or so got no clear call; they are omitted. The call rests on the fitted dose curve; in most records, active means well fitted inhibition curve with a large enough effect in the signal ratio, with a control signal flat (not every such curve was filed as active); inconclusive means small, poorly fitted or top-dose-only effect, or effect the other way, or a change in a side signal; inactive means flat fitted curve, though single readings scatter; the % refers to the signal ratio. The sample as a whole holds a higher share of actives than the screen did.
Potency means the concentration at half of the fitted maximal effect.

This assay can be described thus: qHTS Assay for Lipid Storage Modulators in Drosophila S3 Cells.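 On cell number change: cells counted by Cell Tracker Red CMTPX staining in the red channel.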 On lipid storage change, negative = inhibition: on the % scale 0 is the no-effect control and ±100 the full control effect. Particulars: BODIPY lipid droplet fluorescence, 18-24 h, cells fed with added oleic acid; cell number change: measured here: cell count max response; series mostly up to 46.1 µM; lipid storage change, negative = inhibition: at the top concentration. The procedure, abridged: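 Drosophila S3 cells loaded with oleic acid (400 uM, as added) and compounds at several concentrations; lipid droplets imaged by 488-nm laser-scanning cytometry, 500–530 nm intensity and object ratio to cell channel. Percent activity normalized to 20 uM Triacsin C.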
(qHTS replaces the single test concentration by a dilution series.)
On to `O=C(CN1CCCC1)N1c2ccccc2C=Cc2ccccc21`, for which the “lipid storage change, negative = inhibition” value is 8.55% (inactive) and the cell number change was determined as -13.2%.
`Cc1cc(C)nc(N2CCC(C(=O)NC3CC3)CC2)n1`: the Potency is 0.58 µM (active) and the cell number change was 11.7%.
Consider `O=C(/C=C/c1cccc([N+](=O)[O-])c1)c1cccs1`, for which the Potency was 23.1 µM (active) and the cell number change was -11.1%.
In the case of `Cc1ccn(CC(C)C(=O)O)n1` (centres undefined), the “lipid storage change, negative = inhibition” value was 0.546% (inactive) and the cell number change amounted to 3.92%.
For `Cc1ccc(P(=O)(OCCN2CCOCC2)C(C)(C)C)o1` (centres undefined), the outcome was inactive and the cell number change was -0.698%.
For the molecule `COc1ccc(C2CC(c3cccs3)=NN2C(=O)CCC(=O)O)cc1` (centres undefined), the “lipid storage change, negative = inhibition” value is 2.58% (inactive) and the cell number change stood at -0.88%.
The corresponding values for `CCCN(CCC)S(=O)(=O)c1cc(CN2C(=O)c3cccnc3C2=O)ccc1OC` are 24.4% (inactive) and 9.22%.
The corresponding values for `O=C(O)C1CC=CCC1C(=O)Nc1cc(Cl)ccc1Cl` (centres undefined) are 3.72% (inactive) and -10.1%.
Turning to `Cc1ccc(S(=O)(=O)N(CC(=O)NC2CC2)c2ccc(C)c(Cl)c2)cc1`, the “lipid storage change, negative = inhibition” value is -26.3% (inactive).
For `O=C(CCC(=O)c1ccc(F)cc1)Nc1cccc(C(F)(F)F)c1`, the “lipid storage change, negative = inhibition” value is -22% (inactive) and the cell number change was found to be -4.38%.
Consider `O=C(Nc1cccc(-n2cnnn2)c1)c1ccoc1COc1ccc(Cl)cc1`, for which the Potency is 29.1 µM (active) and the cell number change worked out at -18.1%.
`COc1ccc(Br)cc1/C=N/n1c(C)nc2ccccc2c1=O`: the Potency is 3.66 µM (active) and the cell number change is -4.17%.
For `O=C(Nc1ccccc1)C1C(c2ccccc2)C1(Cl)Cl` (centres undefined), the “lipid storage change, negative = inhibition” value is -7.1% (inactive) and the cell number change is -2.33%.
On to `O=C(c1sc(N2CCOCC2)nc1-c1ccccc1)N1CCCCC1`, for which the “lipid storage change, negative = inhibition” value is 3.96% (inactive) and the cell number change came to 3.25%.
The corresponding values for `O=C1/C(=C/c2cccs2)COc2ccccc21` are -5.09% (inactive) and -6.21%.
Regarding `CCOc1c(N2CC(C)OC(C)C2)c(=O)c1=O` (centres undefined), the “lipid storage change, negative = inhibition” value was -2.8% (inactive) and the cell number change is -16.5%.
`C=C(C)C1CC=C(C)/C(=N\NC(=O)CCC(=O)Nc2ccc(C)c(C)c2)C1` (centres undefined): the “lipid storage change, negative = inhibition” value is -0.891% (inactive) and the cell number change is 1.45%.
For `O=C(c1cccs1)N1CCC(c2nc3c(nnn3Cc3cccc(Cl)c3)c(=O)[nH]2)CC1`, the molecule was classed as inactive and the cell number change came to -4.62%.
As to `Cc1cnc(C(=O)Nc2cccc(-c3nnc4n3CCCCC4)c2)cn1`, the “lipid storage change, negative = inhibition” value was 3.04% (inactive) and the cell number change came to 3.24%.
For `O=C(Nc1cccc2ccccc12)c1cccc(F)c1`, the “lipid storage change, negative = inhibition” value was 18.6% (inactive) and the cell number change is -3.54%.
Turning to `COC(=O)c1cc(OC)c(OC)c(OC)c1NC(=O)c1ccc(S(=O)(=O)N(C)C)cc1`, the outcome was inactive and the cell number change was -4.59%.
Take `Cc1ccc(NC(=O)CCC(=O)n2nc(C)cc2C)c(C)c1`: the Potency is 18.4 µM (active).
Take `Cc1nc(S(=O)(=O)N2CCN(C3c4ccccc4-c4ccccc43)CC2)cn1C`: the molecule was classed as inactive and the cell number change was 19.2%.
As to `Cc1ccc(C2C(C(=O)c3ccco3)=C(O)C(=O)N2c2ncccn2)cc1` (centres undefined), the “lipid storage change, negative = inhibition” value was 14.9% (inactive) and the cell number change worked out at 10.6%.
On to `COc1ccc(C(C)=O)cc1CSc1nnc(Nc2ccccc2)s1`, for which the Potency was 2.31 µM (active) and the cell number change was -8.23%.
As for `Cc1sc2ncnc(NCc3ccccc3)c2c1C`, the “lipid storage change, negative = inhibition” value is -23.9% (inactive).
`CCn1c(SCC(=O)Nc2ccc(C(C)=O)cc2)nnc1C1CC1`: the molecule was called inactive and the cell number change was determined as 13.3%.
In the case of `CC(=O)c1sc(NC(=O)c2cc(=O)c3ccccc3o2)nc1C`, the “lipid storage change, negative = inhibition” value was -6.15% (inactive) and the cell number change stood at -11.4%.
As to `Cc1ncsc1C(=O)NCc1ccc(N2CCCC2=O)cc1`, the Potency was 2.59 µM (active).
For `CN=Cc1nc(-c2ccccc2)oc1O`, the “lipid storage change, negative = inhibition” value is 8.51% (inactive) and the cell number change was found to be 3.36%.
In the case of `Cc1cccc(NC(=O)CSc2nnnn2C)n1`, the “lipid storage change, negative = inhibition” value is -8.83% (inactive) and the cell number change was -5.08%.
`COc1cc(NC(=O)c2ccc([N+](=O)[O-])o2)ccc1NC(=O)c1ccco1`: the Potency is 8.2 µM (active) and the cell number change was -26.2%.
Regarding `CNC(=O)c1[nH]nc2c1CCc1ccccc1-2`, the “lipid storage change, negative = inhibition” value was -1.15% (inactive) and the cell number change is 13.3%.
Taken in the same sequence, the figures for `CCN(CC)c1ccc(/C=N/Nc2ccccc2)c(O)c1` were 6.59% (inactive) and -10.7%.
Taken in the same sequence, the figures for `Cc1ccc(C)c(CN2CCC(CNC(=O)Nc3ccc(F)c(Cl)c3)CC2)c1` were -20.7% (inactive) and -7.91%.
Taken in the same sequence, the figures for `O=C(Nc1ccc(C2CCCCC2)cc1)C1CCN(c2ncccn2)CC1` were 9.94% (inactive) and -8.69%.
For the molecule `COc1ccc(S(=O)(=O)c2c(O)c3ccc(C(=O)Nc4ccc(F)cc4)cc3[nH]c2=O)cc1`, the molecule was classed as inactive and the cell number change worked out at -7.08%.
On to `CC(C(=O)NC1=NCCS1)N1C(=O)c2ccccc2C1=O` (centres undefined), for which the “lipid storage change, negative = inhibition” value is 4.57% (inactive) and the cell number change is -6.04%.
For `O=C(O)CSc1nnc(-c2cccnc2)n1Cc1ccccc1`, the “lipid storage change, negative = inhibition” value is 7.76% (inactive) and the cell number change worked out at 0.309%.
Consider `CC(=O)Nc1ccc(S(=O)(=O)NNC(=O)CCC(=O)Nc2cc(C)ccc2C)cc1`, for which the Potency is 2.31 µM (active) and the cell number change was 1.21%.
`CC12C(=O)N(NC(=O)c3ccncc3)C(=O)C1C1C=CC2C1` (centres undefined): the “lipid storage change, negative = inhibition” value was 9.21% (inactive) and the cell number change is 6.42%.
On to `O=C(NCCc1ccccc1)C1CCCN1C(=O)Nc1ccc(F)cc1` (centres undefined), for which the “lipid storage change, negative = inhibition” value is 7.13% (inactive) and the cell number change came out at -10%.
The corresponding values for `CC(NC(=O)c1cc(S(=O)(=O)N2CCCC2)ccc1Cl)c1ccccn1` (centres undefined) are 11.6% (inactive) and 12.8%.
In the case of `CC1=C(C(=O)OCC2CCCO2)C(c2cccc(O)c2)NC(=O)N1` (centres undefined), the “lipid storage change, negative = inhibition” value is 7.62% (inactive) and the cell number change was found to be -24.8%.
Consider `O=c1cc(CO)oc(C(Nc2ccccn2)c2ccccc2Cl)c1O` (centres undefined), for which the “lipid storage change, negative = inhibition” value is -1.26% (inactive) and the cell number change was -7.74%.
Consider `O=[N+]([O-])c1ccc(N2CCCCC2)cc1`, for which the “lipid storage change, negative = inhibition” value is 15% (inactive) and the cell number change was found to be 7.1%.
Turning to `Cc1ccc(S(=O)(=O)Nc2cccc(-c3ccc4nncn4n3)c2)cc1`, the lipid storage change, negative = inhibition was -0.542% [at 0.0737 µM] (inactive).

(Values after PubChem BioAssay AID2685 (National Center for Advancing Translational Sciences (NCATS), 2010).)
